Assay outcomes deposited in PubChem BioAssay by National Center for Advancing Translational Sciences (NCATS).
Hits are enriched below; roughly 5% of the tested compounds scored in any of these assays.
Tb PYK inh: T. brucei pyruvate kinase inhibition; Q57TT1; TbPYK enzyme, Kinase-Glo Plus ATP luminescence, 45 min; Potency, µM (series often up to 76.8 µM), usual class: inhibitors; actives 0.12% (n = 410,000); AID 624173; also: nearly all actives have a fitted effect of over 50% in size
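Assay buffer: 50 mM TEA pH 7.2, 100 mM KCl, 10 mM MgCl2, 0.05% BSA, 0.01% Tween-20. Pyruvate kinase from T. brucei plus substrate met compound, then ADP (130 uM final). Luminescence was read post 45 min RT.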
LmPK inhibitor: blocks Leishmania mexicana pyruvate kinase activity. Q27686. purified LmPK, Kinase-Glo ATP luminescence, 1 h. Potency, µM (doses to about 57.5 µM), hits mostly inhibitors. actives 0.37% (n = 290,000). AID 1721
Target sequence (Q27686 whole entry, looked up): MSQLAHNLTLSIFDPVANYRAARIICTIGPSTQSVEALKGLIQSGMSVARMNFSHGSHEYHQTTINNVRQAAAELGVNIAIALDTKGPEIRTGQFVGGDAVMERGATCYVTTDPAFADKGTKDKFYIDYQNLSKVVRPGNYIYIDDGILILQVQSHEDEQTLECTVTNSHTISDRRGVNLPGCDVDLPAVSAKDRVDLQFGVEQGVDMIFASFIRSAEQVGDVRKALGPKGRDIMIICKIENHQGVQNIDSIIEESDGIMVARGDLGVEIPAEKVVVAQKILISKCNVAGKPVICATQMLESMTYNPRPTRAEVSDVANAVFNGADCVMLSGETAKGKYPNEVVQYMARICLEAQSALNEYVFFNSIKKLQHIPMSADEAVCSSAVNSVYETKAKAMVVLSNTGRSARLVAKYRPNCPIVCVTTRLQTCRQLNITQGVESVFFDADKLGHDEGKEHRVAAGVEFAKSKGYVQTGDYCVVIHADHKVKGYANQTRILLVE
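0.1 nM LmPK, 0.5 mM PEP, 0.1 mM ADP; 50 mM imidazole pH 7.2, 7 mM MgCl2, 50 mM KCl; 1 h RT. Kinase-Glo luminescence readout, normalized to no-enzyme (full inhibition) and uninhibited wells.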
HCMV inh: inhibitors of human cytomegalovirus. HFF cells, HCMV-luciferase reporter, 72 h; hits give low values. activity change, negative = inhibition, % at 57.5 µM. actives 4.5% (n = 410,000). AID 1259415; in the data active = activity change below about -60%; inconclusive = no clear call, values can overlap the other calls; inactive = above about -39%
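Two compound doses tested in HFFs infected with HCMV-luciferase, MOI 1 PFU/cell, 72 h at 37C. Lysate luminescence read with OneGlo; data normalized against buffer-only and 10uM Salinomycin inhibitor controls.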
VACV mCherry inh: vaccinia inhibition (mCherry reporter); Vaccinia virus mCherry reporter infection, fluorescence; Potency, µM (top dose mostly 36.5 µM), actives largely listed as inhibitors; actives 0.63% (n = 310,000); calls by dose curve; tested in A549 cells; also: nearly all actives have a fitted effect of over 35% in size
VACV Venus inh: vaccinia inhibition (Venus reporter). actives 0.46% (n = 330,000). AID 720580. Vaccinia virus Venus reporter expression, fluorescence. Potency, µM (series often up to 36.5 µM), actives largely listed as inhibitors; calls by dose curve; tested in A549 cells; also: nearly all actives have a fitted effect of over 30% in size
A number is an active result; n = inactive; u = inconclusive; x = no result given; ! = not active in a repeat; [ ] = remark or other dose. Unless noted, calls follow the shape of the dose curve; as a rule, active = well fitted curve in the direction sought with a large enough effect; inconclusive = small, poorly fitted or top-dose-only effect, or another doubt; inactive = no such curve, though single readings can be large; an effect the other way counts as inactive or inconclusive.

SMILES | Tb PYK inh | LmPK inhibitor | HCMV inh | VACV mCherry inh | VACV Venus inh
O=C(COc1cccnc1[N+](=O)[O-])Nc1ccc2c(c1)OCO2 | n | n | n | x | x
COc1ccc(NC(=S)N(CCN2CCOCC2)C2CCN(C(C)=O)CC2)cc1Cl | n | n | u | n | n
CNC(=O)C1CCN(C(=O)N2CC(C)Oc3ccc(C)cc32)CC1 (stereo unspecified) | n | x | n | n | n
COc1cccc(CN2CCNC(=O)C2CC(=O)N(C)C2CCCCC2)c1OC (stereo unspecified) | n | x | n | n | n
CCOC(=O)[C@H](CCc1ccccc1)N[C@H]1CS[C@H](c2cccs2)CN(CC(=O)O)C1=O | n | x | x | x | x
C/C(=N\Nc1nc2ccccc2nc1C)c1ccccc1O | n | n | n | u | n
N/C(=N\OCc1ccccc1)c1nonc1N | n | u | n | x | x
O=C(CCl)N(c1ccccc1)C1CCCCC1 | n | n | -113.4 | u | u
Cc1c(C(=O)NCc2ccccc2C(F)(F)F)sc(=O)n1Cc1ccc2ccccc2c1 | n | x | -71 | n | n
CCC1(OC(=O)CN)C(=O)OCc2c1cc1n(c2=O)Cc2cc3ccccc3nc2-1 (stereo unspecified) | n | n | x | 7.1µM | u
COc1cc(CNc2ccc3[nH]c(=O)[nH]c3c2)ccc1OCc1ccccc1C | n | n | -70 | u | u
O=c1[nH]c2ccccc2n1C1CCN(C(CCc2ccccc2)c2nnnn2-c2ccc3c(c2)OCCO3)CC1 (stereo unspecified) | n | x | -104 | u | u
CCN1/C(=C\C=C\C2=[N+](CC)c3ccccc3C2(C)C)C(C)(C)c2ccccc21 | u | 10µM | x | x | x
O=C(NC1CC1)c1cccc(NC(=O)C2CCCC2)c1 | n | x | n | n | n
COCCNC(=O)CSc1nc2cc3c(cc2c(=O)n1CCCC(=O)NCc1ccc(OC)cc1)OCO3 | n | n | -62! | n | n
COc1ccc2nc(NC(=O)C3CCN(S(=O)(=O)c4cccc5nsnc45)CC3)sc2c1 | n | n | -75 | u | u
CCOc1ccccc1Cn1c(=O)sc2ccccc21 | n | n | -66 | n | n
C=Cc1ccc(Cn2c(C)c(C(=O)NCc3ccc(C#N)cc3)sc2=O)cc1 | n | x | -60 | n | n
COc1ccccc1N1C(=O)CC1(C#N)c1ccc(OCc2ccccc2)cc1 (stereo unspecified) | n | n | n | n | n
Cc1nn(C)cc1-c1n[nH]c(=S)n1-c1ccc(Cl)cc1 | u | 7.9µM | n | n | n
O=c1sc2ccccc2n1COc1ccccc1 | n | n | -95 | n | n
Cc1c(C(=O)N2CCCCC2)nnn1-c1nonc1N | n | n | -62 | n | n
OC[C@@H]1CN(Cc2ccc(F)cc2)C[C@H](n2cnc3c(Nc4ccccc4)ncnc32)O1 | n | x | u | n | n
COc1ccc(C)cc1S(=O)(=O)N1CCCC(C(=O)N2CCN(c3ccccc3)CC2)C1 (stereo unspecified) | n | n | -69 | x | x
O=c1c2c3c(sc2n(CCN2CCOCC2)c(=O)n1Cc1ccco1)CCCCC3 | n | n | -96 | x | x
SMILES | Tb PYK inh | LmPK inhibitor | HCMV inh | VACV mCherry inh | VACV Venus inh
Nc1ccc(C(=O)OCCCc2nc3cc4ccccc4cc3[nH]2)cc1 | n | n | u | x | x
CCCOc1ccc(C(=O)c2nc3c(n2O)CCCCC3)cc1 | n | n | n | x | x
COc1cccc(CNc2ccc(N3CCCCC3)cc2)c1OC | n | n | u | x | n
Cc1ccc(CNc2cc(-c3nn4c(C)nnc4s3)ccc2C)s1 | n | n | n | n | n
CC(C)CCOc1ccccc1Cn1c(=O)sc2ccccc21 | n | x | n | n | n
O=C(CCl)N1c2ccccc2CCc2ccccc21 | x | n | -102.0 | x | x
CCOC(=O)COn1c(=O)c(-c2ccc(OC)cc2)[n+]([O-])c2ccccc21 | n | n | -61 | n | n
O=C(NN=Cc1ccc(N2CCOCC2)s1)c1ccc([N+](=O)[O-])cc1 | n | x | n | x | x
COc1cc(OC)c(OC)cc1CN1CCc2nc(N3CCN(c4ncccn4)CC3)ncc2C1 | n | x | -71 | n | n
CN(C)c1ccc(C(=O)N/N=C/C23CC[C@@H](O)CC2(O)CC[C@@H]2[C@@H]3CCC3(C)C(C4=CC(=O)OC4)CCC23O)cc1 (stereo partly specified) | n | n | -99 | x | x
COC(=O)C1=C(c2cc3ccccc3o2)C[C@@H]2CC[C@H]1N2C(=O)N1CCCCC1 | n | x | n | n | u
COc1cc(C2CC(=O)Nc3cc(C)c(C)cc32)cc(OC)c1OC (stereo unspecified) | n | n | n | u | n
O=C1NC(=O)C2(CCOc3ccc(F)cc32)N1 (stereo unspecified) | x | x | n | x | x
CC(=O)Nc1nnc(CCS(=O)(=O)c2ccc(C)c(C)c2)s1 | n | n | n | x | x
O=C(Nc1ccccc1)C1CCCN(C(=O)c2ccc(Cl)cc2)C1 (stereo unspecified) | n | n | -65 | n | n
COc1ccc(CCNC(=O)c2ccc3c(c2)N(Cc2ccccc2F)C(=O)c2ccccc2S3=O)cc1OC (stereo unspecified) | n | x | u | n | n
COc1ccc(OC)c2[nH]c(=O)c(CCNC(=O)c3ccc(S(=O)(=O)N(C)C)cc3)cc12 | n | n | n | n | n
Cc1n[nH]c(C)c1CCc1nc2c3ccccc3nc(SCC(=O)Nc3ccc(F)cc3)n2n1 | n | x | -68 | n | n
Cc1ccc([C@@H]2[C@@H]3C(=O)N(C)C(=O)[C@@H]3[C@]3(C)C(=O)N(Cc4ccccn4)CC(=O)N23)o1 | n | n | n | n | n
O=C(Nc1ccc(Cl)cc1)Nc1nc(-c2ccccc2O)cs1 | n | n | -66 | x | x
CC(C)(C)c1cc(Cl)c(O)c(NC(=S)NC(=O)c2cccnc2)c1 | n | n | -95 | x | x
CCCCCN1C(C(=O)c2ccccc2)=C(NC(C)=O)c2ccccc2S1(=O)=O | n | x | -70 | n | n
S=C(c1ccc(Br)cc1)N1CCN(Cc2ccccc2)CC1 | u | n | n | x | x
COc1cccc(NC(=O)/C(C#N)=C/c2ccc(-c3ccc(C)cc3)o2)c1 | n | x | n | n | n
COc1cc(NC(=O)c2cccc(Cl)c2)c(OC)cc1NC(=O)CN1CCCCC1 | n | n | u | u | n
SMILES | Tb PYK inh | LmPK inhibitor | HCMV inh | VACV mCherry inh | VACV Venus inh
CNC(=S)SCCOc1ccccc1C | n | n | -69 | n | n
O=C(CN1CCCC1)Nc1cc(C(F)(F)F)cc(C(F)(F)F)c1 | n | n | n | u | n
CCOc1ccc(-c2nnc(SCC(=O)NCc3ccc(C)cc3)nc2-c2ccc(OCC)c(OC)c2)cc1OC | n | x | n | n | n
COc1ccccc1NC(CC(=O)c1ccccc1)C(=O)OCC(=O)c1ccc(C)c(C)c1 (stereo unspecified) | n | n | n | n | n
c1ccc(-c2nc(NCc3ccco3)c3ccccc3n2)nc1 | n | n | -102 | u | 11µM
COCc1nc2oc3ccc(C)cc3c(=O)c2cc1C(=O)OC | n | n | -71.3 | n | n
Cc1ccc(NC(=O)N/C=C/c2ccco2)cc1C | n | n | -108.2 | x | x
O=c1ccc(=O)n2n1CC(O)C2 | n | n | n | x | n
O=C(CSCc1nc2c(nnn2Cc2ccc(F)cc2)c(=O)[nH]1)Nc1c(Cl)cc(Cl)cc1Cl | n | n | n | n | n
